Test results published in the supplement of paper PMC6555819.

The sequences below were run on VDR:RXRa (NR concentration 270 nM, RXRa partner concentration 90 nM) (assay: PBM binding z-score (relative to random genomic background probes); higher = stronger binding; sequences stand for … in GC…GCGATTGACAGCGTAGAATGAAGG).
Method: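 Protein-binding microarray (Agilent 4x180K custom design, double-stranded 60-nt probes: 5' GC cap, 34-nt variable region, 24-nt constant primer region; full probe sequence given). Purified or IVT nuclear receptor:RXRα heterodimers (3:1 NR:RXRα, mostly 270:90 nM) or homodimers were incubated for 1 h in PBS with 2% milk and no ligand, then detected with Alexa488 antibodies. Fluorescence from o1-orientation probes (~5 replicates averaged) was converted to z-scores against 500 random hg19 background probes. Variable regions are seed direct-repeat (DR0–DR5) sites, all their single-nucleotide variants and half-site ablations.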

Sequence | PBM binding z-score
AGAATGTGGTTATACGTAGATCAGGGAAGAAAGT | 0.0519
ATCTCTAGGTAAAATTTCAGTGAATCCCGAGGAT | 0.166
GCTATTAGTCGAAAGGGCAACCGAATGATTCTCG | 0.247
GCTAGTTGGTCAGTAAAAGGTTACACACCGGTCG | 0.877
AGAACGAGGGCCCGCTGAGTTGATAGCAGAGTAG | -1.03
TCTAGTTGGTCAAAGGTCACACATTCGAAATGCG | 5.09
GCTGCTAGGTCAGGTTGTTCAGCTAACGGGTACG | 0.65
ACAGACAGGTGAGCGAAGGTAACTCAGCTGGACG | -0.641
CCTCGGAGCACAACAGGAGGTCAGAGCTGCCAGA | 1.32
CCTACTGGGCCAAGGTCCTTGATCAGTCAAAGCA | -0.657
CGTCCAAGGTCAATGCTAGGTCTGTGAAAGCATT | 3.76
ATATGTAGGTTATCGGGTCACTCAGTTTGCGCAT | 5
CGTCAAAGTTCAACTAAGGAAACGTAAAGCACGC | 4.16
AGCGAAAGGTCGTGAGGTGAGTATACAGAAAGGC | 3.51
CCTAGTTGGTCAAGGTCACACTCGCTATAGGTAC | 3.99
CAAACTAGGTCACCGGAAGGCCAAAGTCCGCATG | 3.23
TCATATAGGCAAAAGGTGAAAGTCGGTGTGGTAA | 1.05
ATCTCTAGGTAAAAGTTTAGTGAATCCCGAGGAT | 0.124
CCGACTGGGGCATTAGGTTACCATAAGCCAGCCC | -0.353
GATACAGGGTCAAGGCCCGAGTACGCGTATTGAT | 4.28

Sequence | PBM binding z-score
GCAGACAGGTGTAACGCAGGTAACTCAGGGTGGC | -0.647
CGTCCAAGGTCAATGCTAGGTAAGTGAAAGCATT | 3.62
AGAACGAGTGCACGCTGAGTTGATAGCAGAGTAG | 2.1
GCTAGCAGGCCATTTGGGTCACTCGATGACGGGC | 0.762
CCGACTGGTGCAGAAAGGTTACCATACCATCCGG | 0.685
GGAACGAGGGCAAGTTGTTAGCAGAGTTTGATGG | 0.88
TCTAGTAGGTTACCAATGGGGCATTCAGCTTTCT | 0.81
ACAGACAGGTGAGTGTAGGTAACTCAGCTGGACG | -0.371
CATACAGGGTCAGCTAGGCGAGAGTAGGGACGGC | 2.57
GCTTGTAGATCAACGTTAAGAAAGACTAAGCTAA | -0.456
AGAACGAGGGCACGCTGATTTGATAGCAGAGTAG | 0.858
AGAACGAGGGCAATGAGTTGAGAGCACGGGTGGC | 4.33
CCGAGTGGGGCAAAGGTTACCATACTCAGTACGA | 1.49
TCTTGTAGATCAAGCAGGTTAGGAAAGCCTGAGT | 0.203
TCTCGGAGGAAACGAAGGTCAGAGCTTTCCAGAG | 0.66
GGAACGAGAGCAAAGTTGATAGCATCTGTCGACG | -0.413
ATACCAAGGTGATCGTGAGGTCGTTAATACTAAC | 3.1
TCATATTGGTAAAGGTGAAAGTCGAACGATATGA | 0.612
CCGACTGGGGCAGAAAGGTTACCATCCCATCCGG | 0.789
ACTATTTGTTGAGACGAGGGCAACCGATAGGTTG | 0.711
